Assay results reported in PubChem BioAssay (EPA / NIEHS).
Inconclusive results are not listed. Active and inactive are the calls of the source. How the source made its calls, unless noted: active means hit-call score of the fitted dose curve at least 0.9, where 1 is the maximum; inconclusive means response in the unintended direction; inactive means score below 0.9.

Experiments:
[1] = STM_H9_CystineISnorm_perc: Stemina devTOX quickPredict H9 human embryonic stem cell (hESC)-based Assay for Cystine (CYSS) Metabolite Biomarker, Normalized (AID 2283713; active means hit-call score of the fitted dose curve at least 0.9, where 1 is the maximum; inactive means score below 0.9)
How it was run: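 UPLC-HRMS read-out: endogenous cystine peak area in spent medium, normalized to isotope-labeled internal standard and to median of 0.1% DMSO controls. Pluripotent H9 cells, 72h exposure, daily medium/compound replenishment; medium from last 24h sampled.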

[2] = STM_H9_OrnCyssISnorm_ratio: Stemina devTOX quickPredict H9 human embryonic stem cell (hESC)-based Assay for Ornithine (ORN):Cystine (CYSS) Ratio (AID 2283714)
How it was run: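 UPLC-HRMS of spent media: ORN/CYSS ratio of internal-standard-normalized percentages, DMSO (0.1%) baseline. Pluripotent H9 hESCs, 72h exposure, daily re-dosing with fresh media; last 24h media collected.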

[3] = Tanguay_ZF_120hpf_ActivityScore_legacy: (Legacy) Oregon State University Tanguay Lab 120 Hour Post-fertilization zebrafish Assay Score for Activity (AID 2283742);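 on AC50: dechorionated Tropical 5D wild-type zebrafish embryos held singly per well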
How it was run: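 Dechorionated 5D embryos, one per well, static exposure 6–120 hpf, 28C, sealed and dark; final DMSO 0.64% (vol/vol). Brightfield binary scoring of mortality plus 18 endpoints; gain-of-signal fit versus DMSO baseline.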

[4] = target: Luciferin 4-monooxygenase (Photinus pyralis) (UniProt P08659); test: CCTE_Simmons_QuantiLum_inhib_2: CCTE's Firefly Luciferase Inhibition Assay, Simmons Lab (AID 2283767);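 on AC50: potency for inhibitors that lower luciferase luminescence relative to DMSO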
Sequence of Luciferin 4-monooxygenase (Photinus pyralis) (P08659 whole entry, looked up): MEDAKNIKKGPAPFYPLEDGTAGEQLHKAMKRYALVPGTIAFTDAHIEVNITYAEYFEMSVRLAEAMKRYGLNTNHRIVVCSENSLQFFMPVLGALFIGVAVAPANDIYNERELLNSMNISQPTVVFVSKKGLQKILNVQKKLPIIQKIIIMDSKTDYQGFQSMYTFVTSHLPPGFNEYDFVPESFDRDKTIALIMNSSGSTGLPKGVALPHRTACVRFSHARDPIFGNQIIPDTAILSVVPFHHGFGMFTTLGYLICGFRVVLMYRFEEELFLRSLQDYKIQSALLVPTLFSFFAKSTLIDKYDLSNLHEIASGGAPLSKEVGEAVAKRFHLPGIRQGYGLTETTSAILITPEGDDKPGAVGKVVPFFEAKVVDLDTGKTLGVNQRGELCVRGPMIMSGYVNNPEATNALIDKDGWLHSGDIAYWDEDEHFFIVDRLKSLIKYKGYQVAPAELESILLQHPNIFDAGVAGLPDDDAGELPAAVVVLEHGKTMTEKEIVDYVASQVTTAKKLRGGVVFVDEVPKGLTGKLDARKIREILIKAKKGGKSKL
How it was run: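 Cell-free QuantiLum luciferase, 5 ng/well; compounds 5 nM–87.5 uM final, 8 conc, 0.5% DMSO; 30 min, 37C, dark. Detection reagent (150 uM D-luciferin, 147 uM dATP, CoA, DTT, pH 7.8 final) injected per well, kinetic luminescence. Triplicate biological replicates.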

[5] = CEETOX_H295R_MTT_cell_viability: Viability Assessment in the CeeTox HT-H295R MTT Assay (AID 2283718; active means hit-call score of the fitted dose curve at least 0.9, where 1 is the maximum; inactive means score below 0.9;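 on AC50: curve fitted both ways so AC50 may mark viability loss or gain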)
How it was run: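 Human H295R adrenal cells, prestimulated 48 h with 10 uM forskolin, were exposed 48 h to chemicals in 0.1% DMSO. Viability was measured in the same wells by MTT (0.5 mg/ml, 4 h, 37 C), absorbance 570/650 nm, as percent of controls.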

[6] = ACEA_AR_agonist_AUC_viability: ACEA Biosciences xCELLigence Real-Time Cell Analysis on Androgen Receptor Agonism for Viability (AID 2283775);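 on AC50: viability read 80 hours after compound addition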
How it was run: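 Viability endpoint from xCELLigence impedance in 22Rv1 prostate cells at 80 h. Eight-point series, 100 uM maximum final.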

[7] = ArunA_Migration_hNC: ArunA Biomedical's Oris Neural Crest (hNC) Cell Migration Assay (AID 2283755)
How it was run: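 Calcein-AM fluorescence (ex494 nm/em 517 nm) in the stopper-defined detection zone quantifies migration of hNC cells after 72 h chemical exposure; 60,000 cells/well plated on Matrigel with LIF and bFGF, 16 h pre-incubation. DMSO baseline.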

[8] = ArunA_NOG_NucleusCount: ArunA Biomedical's Neurite Outgrowth (NOG) Assay for Nucleus Count (AID 2283756)
How it was run: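 Viable neuron count, from Hoechst nuclei passing size and intensity gates, imaged at 20x on differentiated H9-derived human neurons. Exposure lasted 48 h from seeding; activity was scored relative to DMSO.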

[9] = ArunA_NOG_NeuriteLength: ArunA Biomedical's Neurite Outgrowth (NOG) Assay for Neurite Length (AID 2283757)
How it was run: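 Total neurite length per neuron, from traced βIII-tubulin-labelled processes longer than 10 um on viable Hoechst-gated cells, was scored as decrease from DMSO. Cells were hESC (H9)-derived neurons given 48 h chemical exposure immediately after seeding.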

[10] = ArunA_NOG_NeuritesPerNeuron: ArunA Biomedical's Neurite Outgrowth (NOG) Assay for Neurites Per Neuron (AID 2283758)
How it was run: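 Differentiated human H9-derived neurons exposed to chemicals for 48 h from seeding, then stained with Hoechst and βIII-tubulin/DyLight 488. Automated imaging counted neurites (processes >10 um) per valid neuron; loss of signal versus DMSO scored.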

[11] = ArunA_NOG_BranchPointsPerNeurite: ArunA Biomedical's Neurite Outgrowth (NOG) Assay for Branch Points Per Neurite (AID 2283759)
How it was run: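 Automated image analysis traced neurites (processes >10 um) from valid cell bodies after Hoechst and βIII-tubulin staining. hNN cells from H9 embryonic stem cells, 48 h exposure. Fitted bidirectionally against DMSO.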

[12] = ACEA_AR_antagonist_AUC_viability: ACEA Biosciences xCELLigence Real-Time Cell Analysis on Androgen Receptor Antagonism for Viability (AID 2283776);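 further: 22Rv1 human prostate cancer cells growing on impedance electrode plates; area under impedance growth curve at 80 h after dosing as viability; hits lower the growth signal relative to DMSO meaning cytotoxicity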
How it was run: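 Impedance read-out (RT-CES): area under growth curve at 80 h post-dose, loss of signal scored vs DMSO baseline. 22Rv1 cells; 8-pt 1:4 series, top 100 uM final, ≤0.5% DMSO; biological duplicate.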

[13] = tested on: Thyroperoxidase (TPO), gene 445522; test: CCTE_Simmons_GUA_TPO: CCTE's Guaiacol Assay for Thyroperoxidase (TPO) Inhibition, Simmons Lab (AID 2283750)
How it was run: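 Porcine thyroid microsomes (25 ug) in 200mM potassium phosphate, preincubated 30 s at 37C with compound (8 concentrations, 5 nM–87.5 uM) and 35mM guaiacol; 1mM H2O2 starts reaction. Absorbance change at 450nm over first 80 s; loss of signal versus DMSO, three replicates.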

With COS(C)(=O)=O the AC50 [1] was 62.6 µM (active), the AC50 [2] was 65.5 µM (active) and the outcome [3] was “inactive”. The outcome [4] was “inactive”.

In the case of O=S(=O)(O)c1ccc(N=Nc2c(O)ccc3cc(S(=O)(=O)O)ccc23)cc1, the outcome [5] is reported as “inactive”, the outcome [3] is reported as “inactive” and the outcome [6] is reported as “inactive”.

In the case of OCCNCCO, the AC50 [1] is reported as 22.2 µM (active), the AC50 [2] is reported as 14 µM (active) and the outcome [3] is reported as “inactive”. The outcome [7] was “inactive”, the AC50 [8] was 21.3 µM (active) and the AC50 [9] was 24.8 µM (active). The AC50 [10] was 20.2 µM (active), the AC50 [11] was 15.4 µM (active) and the outcome [6] was “inactive”.

In the case of COc1cc2c(c(OC)c1OC)-c1ccc(OC)c(=O)cc1[C@@H](NC(C)=O)CC2, the AC50 [1] is reported as 0.0121 µM (active), the AC50 [2] is reported as 0.0127 µM (active) and the AC50 [5] is reported as 0.118 µM (active). The AC50 [3] was 36.4 µM (active) and the AC50 [6] was 0.00303 µM (active).

In the case of Cc1nc(-c2ccccn2)ncc1C(=O)Nn1cc(C)c2cc(F)ccc21, the outcome [1] is reported as “inactive”, the outcome [2] is reported as “inactive” and the AC50 [5] is reported as 75.8 µM (active). The outcome [3] was “inactive”.

With CC[C@H](C)C(=O)O[C@H]1C[C@H](O)C=C2C=C[C@H](C)[C@H](CC[C@@H](O)C[C@@H](O)CC(=O)O)[C@H]21 the outcome [1] was “inactive”, the outcome [5] was “inactive” and the outcome [3] was “inactive”. For the same compound, the outcome [6] was “inactive” and the outcome [12] was “inactive”.

In the case of CCCCCCCCN(C)C, the outcome [5] is reported as “inactive”, the outcome [3] is reported as “inactive” and the outcome [6] is reported as “inactive”.

With CC(C)CCCCCCOC(=O)C1CCCCC1C(=O)OCCCCCCC(C)C (stereo unspecified) the outcome [3] was “inactive” and the outcome [6] was “inactive”.

With OCc1ccccc1 the outcome [3] was “inactive” and the outcome [6] was “inactive”.

With c1ccc2ncccc2c1 the outcome [3] was “inactive” and the outcome [6] was “inactive”.

With CCc1cccc(CC)c1N the outcome [3] was “inactive” and the AC50 [6] was 50 µM (active).

For O=C(NO)C1(NS(=O)(=O)c2ccc(Oc3ccc(F)cc3)cc2)CCOCC1, the outcome [3] was “inactive”, the outcome [4] was “inactive” and the AC50 [6] was 38.5 µM (active).

In the case of OC[C@H]1O[C@@H]2O[C@H]3[C@H](O)[C@@H](O)[C@@H](O[C@H]4[C@H](O)[C@@H](O)[C@@H](O[C@H]5[C@H](O)[C@@H](O)[C@@H](O[C@H]6[C@H](O)[C@@H](O)[C@@H](O[C@H]7[C@H](O)[C@@H](O)[C@@H](O[C@H]1[C@H](O)[C@H]2O)O[C@@H]7CO)O[C@@H]6CO)O[C@@H]5CO)O[C@@H]4CO)O[C@@H]3CO, the outcome [3] is reported as “inactive” and the outcome [6] is reported as “inactive”.

With c1ccc(C(O[C@@H]2CCCN(CCc3ccc4c(c3)OCO4)C2)c2ccccc2)cc1 the AC50 [3] was 36.3 µM (active) and the AC50 [6] was 41.3 µM (active).

In the case of CC(=O)c1ccccc1, the outcome [3] is reported as “inactive” and the outcome [6] is reported as “inactive”.

For OC(CCl)CCl, the outcome [3] was “inactive” and the outcome [6] was “inactive”.

In the case of O=C(O)c1cccc(C(=O)O)c1, the outcome [3] is reported as “inactive” and the outcome [6] is reported as “inactive”.

With O=C(O)c1cccc(C[C@@H]2COc3ccc(OCc4nc5cc(F)ccc5s4)cc3[C@@H]2O)c1 the AC50 [3] was 37.3 µM (active) and the outcome [6] was “inactive”.

For CNC(C)=O, the outcome [3] was “inactive”, the outcome [6] was “inactive” and the outcome [12] was “inactive”.

For CCCCCCOC(=O)CC(CC(=O)OCCCCCC)(OC(=O)CCC)C(=O)OCCCCCC, the outcome [3] was “inactive” and the outcome [6] was “inactive”.

With CCCCOC(=O)c1ccccc1 the outcome [3] was “inactive”.

In the case of CCCc1ccccc1, the outcome [3] is reported as “inactive”, the outcome [6] is reported as “inactive” and the outcome [12] is reported as “inactive”.

With COCc1nnc(-c2ccc[n+]([O-])c2)n1-c1c(Cl)c(Cl)cc2[nH]c(=O)c(=O)[nH]c12 the outcome [3] was “inactive” and the outcome [6] was “inactive”.

With C=CN1CCCC1=O the outcome [3] was “inactive”.

For CCCCCCCC1CCC(=O)O1 (stereo unspecified), the AC50 [3] was 43.7 µM (active).

For O=C(O)CO, the outcome [6] was “inactive” and the outcome [12] was “inactive”.

With NC(N)=O the outcome [3] was “inactive” and the outcome [6] was “inactive”.

In the case of CC(C)CC(C)O (stereo unspecified), the outcome [3] is reported as “inactive” and the outcome [6] is reported as “inactive”.

For OC[C@H]1O[C@@](CO)(O[C@H]2O[C@H](CO)[C@@H](O)[C@H](O)[C@H]2O)[C@@H](O)[C@@H]1O, the outcome [3] was “inactive” and the outcome [12] was “inactive”.

With COc1cc(C(C)C)c2c(c1)S(=O)(=O)N(COc1cc(=O)n3cccc(OCCN4CCCCC4)c3n1)C2=O the AC50 [3] was 7.72 µM (active), the AC50 [6] was 22.3 µM (active) and the AC50 [12] was 16.8 µM (active).

With CCOC(N)=O the outcome [3] was “inactive” and the outcome [6] was “inactive”.

With Cc1ccc(S(=O)(=O)NC(=O)NN2CCCCCC2)cc1 the outcome [3] was “inactive” and the outcome [4] was “inactive”.

With CCc1ccc(O)c(C(C)(C)C)c1 the outcome [3] was “inactive”, the outcome [4] was “inactive” and the AC50 [6] was 66.1 µM (active).

With Cc1nccn1-c1ccc(Sc2cccc(C3(C(N)=O)CCOCC3)c2)cc1 the outcome [3] was “inactive” and the AC50 [6] was 25.5 µM (active).

With NNC(=O)c1ccncc1 the outcome [3] was “inactive”, the AC50 [13] was 20.7 µM (active) and the outcome [4] was “inactive”.

In the case of CCCCCCCC/C=C\CCCCCCCC(=O)OC[C@@H](O)[C@H]1OC[C@H](O)[C@H]1O, the outcome [3] is reported as “inactive” and the outcome [6] is reported as “inactive”.

In the case of OCC(CO)(CO)CO, the outcome [3] is reported as “inactive” and the outcome [6] is reported as “inactive”.

For OCCOCCOCCO, the outcome [3] was “inactive” and the outcome [12] was “inactive”.

In the case of Cc1cccc(O)c1C, the outcome [4] is reported as “inactive” and the outcome [12] is reported as “inactive”.

With CCCCCCCCCCCCCCCCOS(=O)(=O)O the outcome [3] was “inactive”, the outcome [4] was “inactive” and the AC50 [6] was 38.3 µM (active). The AC50 [12] was 43.8 µM (active).

In the case of O=C(O)[C@H](O)[C@@H](O)C(=O)O, the outcome [6] is reported as “inactive” and the outcome [12] is reported as “inactive”.

For O=C(O)c1ccc2c(c1)nc(C(=O)NC1CCN(C3CC3)CC1)n2Cc1cc(-c2ccc(Cl)s2)on1, the outcome [3] was “inactive” and the AC50 [6] was 18.6 µM (active).

For NC(=O)N(O)[C@@H]1COc2cc(OCc3ccccc3)ccc21, the outcome [3] was “inactive”, the AC50 [4] was 2.1 µM (active) and the outcome [6] was “inactive”.
